KinaseGlo FLuc: blocks Kinase-Glo luciferase, a counter-screen artifact | Q27757 | Kinase-Glo luciferase, ATP luminescence, 8 min | Potency, µM (highest dose often 38.3 µM), actives largely listed as inhibitors | actives 0.28% (n = 200,000) | AID 1379; also: nearly all actives have a fitted effect of over 60% in size
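Kinase-Glo luciferase light output from ATP and luciferin was measured with 10 uM ATP, within the enzyme's linear range. Buffer: 50 mM imidazole pH 7.2, 50 mM KCl, 7 mM MgCl2, 0.01% Tween 20, 0.05% BSA; luminescence read after 8 min at ambient temperature.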
HTT cytoprotect: cytoprotection in Huntington HTT-Q103 PC12 cell model. Potency, µM (highest dose often 56.4 µM), actives largely listed as activators. actives 0.14% (n = 230,000). AID 1471. PC12 HTT-Q103 induced, cytoprotection, ATP luminescence, 40 h; also: nearly all actives have a fitted effect of over 45% in size
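Cells were plated at 1500 per well in phenol red-free DMEM with 5% equine and 5% calf serum. Tebufenozide (100 nM final) and compounds were added, then ATPlite reagent, and luminescence was read.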
ALDH1A1 block: inhibitors of human aldehyde dehydrogenase 1A1. Purified ALDH1A1, NADH fluorescence, propionaldehyde substrate. Potency, µM (series often up to 75.3 µM), hits mostly inhibitors. actives 7.3% (n = 220,000). AID 1030; active = well fitted inhibition curve with a large enough effect, not every such curve was filed as active; inconclusive = small, poorly fitted or top-dose-only effect, or another doubt; inactive = no such curve, though single readings can be large or run the other way
Target sequence (P00352 whole entry, looked up): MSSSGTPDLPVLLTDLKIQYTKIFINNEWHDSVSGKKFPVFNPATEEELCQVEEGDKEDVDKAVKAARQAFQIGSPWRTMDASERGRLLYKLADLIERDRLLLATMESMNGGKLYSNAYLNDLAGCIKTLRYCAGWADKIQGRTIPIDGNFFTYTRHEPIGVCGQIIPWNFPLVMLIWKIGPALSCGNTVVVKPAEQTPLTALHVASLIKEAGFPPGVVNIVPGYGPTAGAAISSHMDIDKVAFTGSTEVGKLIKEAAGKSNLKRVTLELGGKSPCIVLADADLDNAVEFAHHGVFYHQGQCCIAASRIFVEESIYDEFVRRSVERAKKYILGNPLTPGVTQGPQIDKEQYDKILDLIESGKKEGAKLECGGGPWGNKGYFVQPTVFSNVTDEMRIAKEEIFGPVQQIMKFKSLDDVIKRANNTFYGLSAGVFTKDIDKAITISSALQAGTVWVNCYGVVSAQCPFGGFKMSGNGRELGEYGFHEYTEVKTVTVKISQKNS
HPGD block: inhibitors of human 15-hydroxyprostaglandin dehydrogenase (HPGD). purified HPGD, NADH fluorescence kinetic, PGE2 substrate. P15428. actives 4.3% (n = 150,000). Potency, µM, usual class: inhibitors; active = well fitted inhibition curve with a large enough effect, not every such curve was filed as active; inconclusive = small, poorly fitted or top-dose-only effect, or another doubt; inactive = no such curve, though single readings can be large or run the other way
Target sequence (P15428 whole entry, looked up): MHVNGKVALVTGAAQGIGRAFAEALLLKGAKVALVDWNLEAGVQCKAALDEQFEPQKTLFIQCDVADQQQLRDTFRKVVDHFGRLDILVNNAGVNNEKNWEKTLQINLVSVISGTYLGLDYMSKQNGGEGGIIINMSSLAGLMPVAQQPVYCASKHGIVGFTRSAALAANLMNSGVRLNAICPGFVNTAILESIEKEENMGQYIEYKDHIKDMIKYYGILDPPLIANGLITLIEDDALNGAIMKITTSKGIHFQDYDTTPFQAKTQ
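NADH formation kinetics: reaction with 30 uM PGE2 and 1 mM NAD+ (final), 20 nM enzyme, Tris-HCl pH 8 with Tween 20, after 15 min compound preincubation at room temperature. Fluorescence change, last versus first of five reads.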
LMNA splice mod: changes lamin A minigene splicing in HeLa cells | HeLa LMNA splicing GFP/RFP minigene ratio, 48 h | Potency, µM (titrated, usually from 46.1 µM), usual class: inhibitors | actives 0.01% (n = 200,000); active = well fitted inhibition curve with a large enough effect in the signal ratio, with a control signal flat, not every such curve was filed as active; inconclusive = small, poorly fitted or top-dose-only effect, or effect the other way, or a change in a side signal; the % refers to the signal ratio
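Read-out is the ratio of GFP to DsRed2 object intensity, acquired by 488 nm laser-scanning cytometry on HeLa lamin A-EGFP minigene reporter cells. Compound incubation 48 hrs at 37 °C in Opti-MEM with 2% FBS; DMSO 0.5% final.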
HTT aggregate: inhibitors of mutant huntingtin aggregate formation in PC12 cells; PC12 HttQ103-GFP aggregates, Acumen cytometry, 40 h; Potency, µM (titrated, usually from 46.1 µM), most hits filed as inhibitors; actives 1.1% (n = 220,000); also: nearly all actives have a fitted effect of over 60% in size
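Ecdysone-promoter PC12 model expressing HTT exon 1 Q103 fused to GFP, induced by tebufenozide at 100 nM final. Compounds titrated; aggregates sized 1–25 µm scored on a 488 nm laser cytometer.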
Hits are given with their value; [ ] = remark or other dose. Sampled rows, rich in hits. Any-hit rate of the full collection: about 9%. Unless noted, calls follow the shape of the dose curve; as a rule, active = well fitted curve in the direction sought with a large enough effect; inconclusive = small, poorly fitted or top-dose-only effect, or another doubt; inactive = no such curve, though single readings can be large; an effect the other way counts as inactive or inconclusive.

What do the screens show for `CCOc1ccc(NCC(=O)c2ccc(C)cc2)cc1`?
KinaseGlo FLuc: inactive; HTT cytoprotect: inactive; ALDH1A1 block: 3.2µM; LMNA splice mod: inactive; HTT aggregate: 11µM

How did O=C(Cc1cccs1)Nc1nc2c(s1)CCCC2 do in these assays?
KinaseGlo FLuc: inactive; HTT cytoprotect: inactive[0.074 µM]; ALDH1A1 block: inconclusive; HPGD block: inactive; LMNA splice mod: inconclusive; HTT aggregate: 3.2µM

Results for O=S(=O)(Cc1ccccc1)c1cnc2ccccc2n1 ?
KinaseGlo FLuc: inactive; HTT cytoprotect: inactive; ALDH1A1 block: inconclusive; HPGD block: 25.1µM; LMNA splice mod: inconclusive; HTT aggregate: inconclusive

What do the screens show for `Cc1nc2sc(C(=O)O)c(N)c2c2c1COC(C)(C)C2`?
KinaseGlo FLuc: inactive; HTT cytoprotect: inactive[0.074 µM]; ALDH1A1 block: 14.1µM; HPGD block: inactive; LMNA splice mod: inactive; HTT aggregate: inactive

How did Cc1ccc2ncc(NC(=O)c3ccc(F)cc3)c(=O)n2c1 do in these assays?
KinaseGlo FLuc: inactive; HTT cytoprotect: inactive; ALDH1A1 block: inconclusive; HPGD block: inconclusive; LMNA splice mod: inactive; HTT aggregate: inactive[9.22 µM]

How did CCOC(=O)C1CCN(C(=O)c2cc(C)n(C(C)(C)C)n2)CC1 do in these assays?
HTT cytoprotect: inactive[10 µM]; HTT aggregate: inactive[9.22 µM]

What do the screens show for `Cc1cc(C(F)(F)F)c2sc(N)nc2n1`?
KinaseGlo FLuc: inactive; HTT cytoprotect: inactive; ALDH1A1 block: inactive; HPGD block: inactive; LMNA splice mod: inactive; HTT aggregate: inactive

What do the screens show for `Cc1cc(C)n(S(=O)(=O)c2ccc(Cl)c(Cl)c2Cl)n1`?
KinaseGlo FLuc: inactive; HTT cytoprotect: inactive; ALDH1A1 block: inactive; HPGD block: inactive; LMNA splice mod: inactive; HTT aggregate: inconclusive

How did CCC(C)(C)C1CCc2c(sc(N)c2C(N)=O)C1 (stereo not given) do in these assays?
KinaseGlo FLuc: inactive; HTT cytoprotect: inactive[10 µM]; ALDH1A1 block: inconclusive; HPGD block: inactive; LMNA splice mod: inconclusive; HTT aggregate: inactive

What do the screens show for `Nc1[nH]nc2nc(-c3ccccc3)[nH]c(=O)c12`?
HTT cytoprotect: inactive[10 µM]; ALDH1A1 block: inactive; HTT aggregate: inactive[9.22 µM]

How did O=C1CC(N2CCN(c3ccccn3)CC2)C(=O)N1c1ccc(F)cc1 (stereo not given) do in these assays?
KinaseGlo FLuc: inactive; HTT cytoprotect: inactive; ALDH1A1 block: inactive; LMNA splice mod: inactive[9.22 µM]; HTT aggregate: inactive

How did O=C(Nc1ccc(S(=O)(=O)NCC2CCCO2)cc1)c1cnccn1 (stereo not given) do in these assays?
KinaseGlo FLuc: inactive; HTT cytoprotect: inactive[10 µM]; ALDH1A1 block: inactive; LMNA splice mod: inactive; HTT aggregate: inactive[9.22 µM]

How did Cc1c(Cl)cccc1NC(CC(=O)c1ccccc1)C(=O)OCC(=O)c1cccs1 (stereo not given) do in these assays?
HTT cytoprotect: inactive[10 µM]; ALDH1A1 block: inactive; LMNA splice mod: inactive; HTT aggregate: inconclusive

How did Cc1ccccc1NC(=O)Cn1nnc2sc3c(c2c1=O)CC(C)(C)OC3 do in these assays?
HTT cytoprotect: inactive[10 µM]; HTT aggregate: inactive[9.22 µM]

Results for Cc1occc1C(=O)N1CCN(c2ccc(Cl)c(Cl)c2)CC1 ?
KinaseGlo FLuc: inactive; HTT cytoprotect: inactive[10 µM]; ALDH1A1 block: inconclusive; HPGD block: inactive; LMNA splice mod: inconclusive; HTT aggregate: 11µM

Results for Cc1ccc(S(=O)(=O)N2CCN(C(=O)N3CCOCC3)C2c2ccc(N(C)C)cc2)cc1 (stereo not given) ?
KinaseGlo FLuc: inactive; HTT cytoprotect: inactive[10 µM]; ALDH1A1 block: 0.631µM; HPGD block: inactive; LMNA splice mod: inactive; HTT aggregate: inactive

How did Cc1ccccc1C(=O)NNC(=S)Nc1cccc(C(F)(F)F)c1 do in these assays?
KinaseGlo FLuc: inactive; ALDH1A1 block: 18µM; HPGD block: inactive; LMNA splice mod: inconclusive; HTT aggregate: inactive

What do the screens show for `O=C(O)C1CCCN1c1ncnc2ccccc12` (stereo not given)?
KinaseGlo FLuc: inactive; HTT cytoprotect: inactive; ALDH1A1 block: inactive; HPGD block: inactive; LMNA splice mod: inactive; HTT aggregate: inactive

How did Nc1nc(CCl)nc(Nc2ccccc2)n1 do in these assays?
HTT cytoprotect: inactive; ALDH1A1 block: inactive; HTT aggregate: inconclusive

What do the screens show for `CSc1nc(N)n(-c2cc(C(F)(F)F)ccn2)n1`?
HTT cytoprotect: inactive[10 µM]; HTT aggregate: inactive[9.22 µM]

What do the screens show for `CCOc1ccc(Sc2cc(C(=O)NCc3ccc(F)cc3)c3ccccc3n2)cc1`?
LMNA splice mod: inactive

What do the screens show for `CCOC(=O)c1cnc2sc3c(n2c1=O)CCCC3`?
KinaseGlo FLuc: inactive; HTT cytoprotect: inactive[10 µM]; ALDH1A1 block: inconclusive; HPGD block: inconclusive; LMNA splice mod: inconclusive; HTT aggregate: 8.91µM

Results for Cc1cccc2nc(CSc3nnnn3-c3ccccc3)cn12 ?
KinaseGlo FLuc: inactive; HTT cytoprotect: inactive; ALDH1A1 block: 10µM; HPGD block: inactive; LMNA splice mod: inactive; HTT aggregate: inactive

What do the screens show for `Cc1cc(O)c(/C=N/Nc2ccccc2Cl)c(=O)o1`?
KinaseGlo FLuc: inactive; HTT cytoprotect: inactive; ALDH1A1 block: 10µM; HPGD block: inactive; LMNA splice mod: inactive; HTT aggregate: inactive

What do the screens show for `O=C(CCCc1ccccc1)NC1CC(=O)N(c2cccc(F)c2)C1` (stereo not given)?
LMNA splice mod: inactive

How did COC(=O)c1ccccc1NC1c2ccccc2C(=O)N1c1cccnc1 (stereo not given) do in these assays?
KinaseGlo FLuc: inactive; HTT cytoprotect: inactive[10 µM]; ALDH1A1 block: inconclusive; HPGD block: inactive; LMNA splice mod: inactive; HTT aggregate: inactive

What do the screens show for `NNC(=O)c1cc2cc3ccccc3nc2s1`?
KinaseGlo FLuc: inactive; HTT cytoprotect: inactive; ALDH1A1 block: 20µM; HTT aggregate: inactive

What do the screens show for `O=C(Nc1nc2ccc3ccccc3c2s1)c1ccc(N2CCCCC2)c([N+](=O)[O-])c1`?
KinaseGlo FLuc: inactive; HTT cytoprotect: inactive[10 µM]; ALDH1A1 block: inactive; HPGD block: inactive; LMNA splice mod: inconclusive; HTT aggregate: inactive

What do the screens show for `CCOC(=O)C1CCCN(S(=O)(=O)c2ccc(OC)cc2)C1` (stereo not given)?
KinaseGlo FLuc: inactive; HTT cytoprotect: inactive; ALDH1A1 block: 3.2µM; HPGD block: inactive; LMNA splice mod: inactive; HTT aggregate: inactive

Results for CC1(C)Cc2ccccc2-c2n[nH]c(=S)n21 ?
KinaseGlo FLuc: inactive; HTT cytoprotect: inactive; ALDH1A1 block: 13µM; HPGD block: inactive; LMNA splice mod: inconclusive; HTT aggregate: inactive

Results for c1ccc(CSc2ccc(-c3cccs3)nn2)cc1 ?
KinaseGlo FLuc: inactive; HTT cytoprotect: inactive[10 µM]; ALDH1A1 block: inactive; HPGD block: inactive; LMNA splice mod: inactive; HTT aggregate: inactive

Screens from PubChem BioAssay.
